Most compounds without a hit are left out; they make up all but 21% or so of the library.
Pf growth 96h – Primary qHTS for delayed death inhibitors of the malarial parasite plastid, 96 hour incubation; P. falciparum luciferase reporter growth, 96 h; Potency, µM (top dose mostly 28.7 µM), for the others: at the top dose activity change, negative = inhibition, hits mostly inhibitors; 320,000 tested, 6.9% active; also: potency is read from the fitted curve at half-maximal effect; % is scaled to controls: 0 for no effect and ±100 for the full control effect
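Parasite growth measured via integrated firefly luciferase reporter in P. falciparum. Infected erythrocytes at 2% hematocrit, 0.05% parasitemia final were treated 96 hours at 37 C under 5% CO2, and luminescence was read.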
AMA1-RON2 inh – qHTS for Inhibitors of AMA1-RON; Towards Development of Antimalarial Drug Lead: Primary Screen; Potency, µM (series often up to 58.2 µM), without a hit: at the highest dose activity change, negative = inhibition, actives largely listed as inhibitors; 360,000 tested, 0.2% active; AlphaScreen AMA1-biotinylated RON2 peptide binding; Plasmodium falciparum AMA1 (3D7) - RON2 peptide interaction; AID 720542, 2013;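 also: potency is read from the fitted curve at half-maximal effect; 0% = vehicle wells and -100% = peptide control; nearly all actives have a fitted effect of over 45% in size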
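AMA1 (3D7) with his tag at 25 nM final met compounds first, then biotinylated RON2 peptide at 25 nM; detection used donor plus acceptor beads, 10 µg/mL apiece, read by AlphaScreen after 30 min at room temperature.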
HCV inh – qHTS Assay for Inhibitors of Hepatitis C Virus (HCV) | Huh7.5.1 HCVcc-Cre infection, luciferase reporter, 44 h | Potency, µM (highest dose often 41.8 µM), for inactives: at the top dose activity change, negative = inhibition, usual class: inhibitors | 340,000 tested, 3.4% active | AID 651820, 2012; also: potency is read from the fitted curve at half-maximal effect; % is scaled to controls: 0 for no effect and ±100 for the full control effect
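Compounds are dispensed onto cells plated 4 h earlier at 1,000 per well, with HCVcc-Cre virus (about 0.5 moi) added next. Following 44 h of culture, luminescent signal is measured for 15 sec after 15 min with substrate at room temperature.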
Shiga inhibitor – A qHTS for Small Molecule Inhibitors of Shiga Toxin. Vero cells, Shiga toxin protein synthesis inhibition reporter. inhibition, % at 38.7 µM. 290,000 tested, 9.2% active; in the data active = inhibition mostly above about 28%, no sharp cut-off; inactive = mostly below about 43%; also: 0% is about no effect
CHX counter – Cycloheximide Counterscreen for Small Molecule Inhibitors of Shiga Toxin; cell reporter, cycloheximide protein synthesis inhibition counterscreen; 300,000 tested, 12% active; max response, %; in the data active = max response mostly above about 13%, no sharp cut-off; inactive = mostly below about 14%; also: read at 38.3 µM for the half of the compounds with a filed dose; 0% is about no effect
Pf growth 48h – Primary qHTS for delayed death inhibitors of the malarial parasite plastid, 48 hour incubation. P. falciparum luciferase growth in erythrocytes, 48 h. Potency, µM (highest dose often 28.7 µM), inactives show at the top dose activity change, negative = inhibition, actives largely listed as inhibitors. 310,000 tested, 5.9% active. AID 504832, 2011; also: potency is read from the fitted curve at half-maximal effect; % is scaled to controls: 0 for no effect and ±100 for the full control effect
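Compounds are pin-transferred into medium, infected erythrocytes (2% hematocrit, 0.1% parasitemia final) are added, and plates sit one parasite generation at 37 C in 5% CO2. Detection reagent is then added and luminescence measured.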
* = called active by the depositor; ? = inconclusive; / = no result given; [ ] = remark or other dose. Unless noted, calls follow the shape of the dose curve; as a rule, active = well fitted curve in the direction sought with a large enough effect; inconclusive = small, poorly fitted or top-dose-only effect, or another doubt; inactive = no such curve, though single readings can be large; an effect the other way counts as inactive or inconclusive.

SMILES	Pf growth 96h	AMA1-RON2 inh	HCV inh	Shiga inhibitor	CHX counter	Pf growth 48h
Cc1nc(NC(=O)CSc2nnnn2Cc2ccccc2)sc1C	28.2%	?	9.1%	75.0*	27.8*	10.2%
Cc1noc(C)c1COC(=O)c1ccccc1NC(=O)c1ccco1	?	-7.0%	?	-2.7	-1.5	?
Cc1cccc(NC(=O)c2cc([N+](=O)[O-])ccc2N2CCCCC2)n1	?	-6.5%	?	43.3	5.7	-25.5%
Cc1cccc(C)c1NC(=O)C(c1ccnc2ccccc12)N1CCN(CCN(C)C)CC1 (stereo unspecified)	/	5.1%	/	/	/	/
CCC[C@@H]1CC(C(=O)NC(C2O[C@H](SC)C(OP(=O)(O)O)[C@H](O)[C@H]2O)[C@H](C)Cl)N(C)C1 (stereo partly specified)	/	/	/	-9.4	-2.9	/
Cc1cccc(Nc2nc(NCCCN3CCOCC3)nc(N)c2[N+](=O)[O-])c1	?	-23.1%	?	-11.2	-2.9	14.7µM*
CC(C)OC(=O)c1ccc(NC(=O)c2ccccc2)cc1	?	-16.9%	-28.2%	69.1*	65.8*	?
CCc1ccc(-c2csc3nc[nH]c(=O)c23)cc1	?	6.5%	-2.1%	15.3	22.5*	23.7%
O=C(O)C1C2C=CC(O2)C1C(=O)Nc1ccc2c(c1)OCCO2 (stereo unspecified)	134.1%	/	/	132.2*	74.6*	139.7%
O=C(Nc1cc(S(=O)(=O)N2CCOCC2)ccc1N1CCCCC1)c1ccccc1	4.65µM*	-9.3%[11.6 µM]	?	/	/	?
COc1ccccc1N1CCN(C/C=C/c2ccc(N(C)C)cc2)CC1	?	/	/	17.7	15.5	?
Cc1nc2ccc(NC(=O)c3cc([N+](=O)[O-])cc([N+](=O)[O-])c3Cl)cc2s1	-23.2%	-3.0%	25.1µM*	-2.5	5.1	?
CN(C)C1=NCCN1CCCCc1ccccc1	48.7%	0.0%	3.8%	/	/	?
O=C(O)Cn1nc(-c2ccccc2)ccc1=O	3.29µM*	7.8%	-3.3%	-6.0	-3.4	-17.4%
Cc1cc(NC(=O)c2ccc(N3CCCC3)c([N+](=O)[O-])c2)no1	?	-20.1%	-12.7%	22.7	20.0*	?
O=C(CCC(=O)N1CCCCC1)Nc1ccc(Cl)c(Cl)c1	11.7µM*	-0.4%	4.8%	9.9	-1.0	12.9%
CCN1C(=O)[C@@H]2[C@@H](c3ccc(SC4CCCCC4)cc3)N3CCCC[C@@]3(C(=O)OC)[C@@H]2C1=O	11.7µM*	-6.5%	-4.1%	/	/	?
C/C(=N\Nc1ccc(C(=O)O)cc1)c1ccc(Br)cc1	157.8%	-8.9%	1.7%	42.4*	21.2*	352.1%
CN(CC(=O)Nc1ccc(Cl)c(C(F)(F)F)c1)C(=O)Cn1cc([N+](=O)[O-])ccc1=O	29.5%	34.0%	-21.1%	/	/	15.9%
CC(C)C(N)c1csc(Nc2ccc(S(C)(=O)=O)cc2)n1 (stereo unspecified)	/	97.9%	/	/	/	/
O=C(c1ccc(CS(=O)(=O)c2ccc(Br)cc2)o1)N1CCN(c2ncccn2)CC1	1.85µM*	-7.8%	-7.7%	-6.9	-1.3	/
COc1ccc(OC)c(CN2C(=O)c3ccccc3C2c2nnnn2Cc2ccccc2)c1 (stereo unspecified)	/	-11.6%	/	/	/	/
COc1ccc(C(=O)NCC(=O)N2CCN(C(=O)c3ccco3)CC2)cc1[N+](=O)[O-]	/	-8.1%	-4.7%	/	/	/
CC(C)(C)n1nc2c(c1NC(=O)C1CC(=O)N(c3ccc(Cl)cc3)C1)CS(=O)(=O)C2 (stereo unspecified)	?	-1.6%	8.3%	-5.9	-3.0	-15.4%
Cc1cccc(/N=C/c2sc3ccccc3c2O)n1	?	-5.5%	6.2%	39.1*	43.6*	9.1%
SMILES	Pf growth 96h	AMA1-RON2 inh	HCV inh	Shiga inhibitor	CHX counter	Pf growth 48h
CCN(CC(=O)Nc1cccc(C(C)=O)c1)S(=O)(=O)c1ccc(C)cc1	2.5%	-6.4%	0.9%	-3.0	-2.4	-21.8%
O=C1C=C(c2cccc(CO)c2)C[C@@H](c2ccc(Cl)cc2)C1	0.465µM*	7.4%	-0.5%	/	/	0.329µM*
O=C(COC(=O)/C=C/c1ccccc1Cl)NC1CCCCCC1	-15.0%	9.7%	-28.5%	-3.8	9.2	-4.1%
CCCCN1C(=O)C(CC(=O)NCCc2ccccn2)CC(C(=O)N2CCCCCC2)=C1C (stereo unspecified)	/	-4.4%	/	/	/	/
CC(=O)c1ccc(NC(=O)c2noc(C)c2[N+](=O)[O-])cc1	22.6%	2.1%	?	63.1*	31.2*	-2.2%
O=C(Nc1nccs1)c1cc(-c2ccco2)nc2ccccc12	22.9%	20.4%	1.0%	-4.1	-1.2	9.1%
CCC(C)NC(=O)c1ccc(CSCc2ccc(Cl)cc2)o1 (stereo unspecified)	12.1%	-8.7%	-18.9%	1.9	-0.5	?
Cn1c(NC(=O)CCc2ccccc2)cc(=O)n(C)c1=O	69.7%	0.0%	-6.3%	70.5*	43.3*	/
COc1ccc(NS(=O)(=O)c2cc(NC(=O)/C=C/c3cccs3)ccc2N2CCOCC2)cc1	7.38µM*	3.6%[2.32 µM]	?	-3.4	0.8	?
O=C(Nc1nnc(Cc2ccc(Cl)cc2)s1)C1CCCO1 (stereo unspecified)	-17.0%	-8.1%	9.6%	40.4	17.6	16.0%
Cc1ccc(S(=O)(=O)NCCC(=O)N2CCOCC2)cc1C	25.3%	7.7%	15.1%	/	/	3.9%
CC1(C(=O)Nc2cccc(Oc3ccccc3)c2)Cc2c(-c3ccc4c(c3)OCO4)ccnc2O1 (stereo unspecified)	/	-14.8%	/	/	/	/
O=C(Nc1nnc(SCc2ccc(Cl)cc2)s1)c1ccco1	213.3%	-19.0%	9.3%	-4.3	-2.5	?
Cc1oc(C(C)(C)C)cc1C(=O)Nc1cccc(C(=O)O)c1	/	-3.3%	-15.0%	79.6*	37.1*	81.6%
CCCCC[C@H]1CCCCC[C@H](O)C[C@H](O)[C@@H](O)/C=C/C(=O)O1	/	-1.3%	/	/	/	/
COc1ccccc1NC(=O)c1ccc2nc(C)sc2c1	?	10.2%	-3.5%	82.6*	46.2*	-26.5%
CCOc1ccccc1C(=O)N1c2ccccc2Sc2ccccc21	?	-8.6%	11.2µM*	-3.1	-2.5	/
Cc1ccc(N2CC(C(=O)NCc3n[nH]c(=O)c4ccccc34)CC2=O)cc1 (stereo unspecified)	6.1%	9.0%	0.3%	/	/	7.4%
CN(C)C(=O)CSc1nc(-c2ccccc2)nc2c1CCCC2	9.28µM*	-7.4%	?	-2.0	-2.2	?
COc1ccc(Nc2nc(-c3ccccc3O)nc3ccccc23)cc1	?	-16.4%	?	-14.2	-2.5	?
COc1ccc(C(=O)COC(=O)C2CCC(=O)N2)cc1 (stereo unspecified)	?	-9.6%	5.2%	-7.5	-1.8	?
